Reference: PubChem BioAssay (Tox21)
Results filed as inconclusive are left out. Active and inactive are the calls of the source. Unless noted, calls follow the shape of the full dose curve.

Legend:
[1] = Nuclear factor erythroid 2-related factor 2/antioxidant responsive element (Nrf2/ARE) small molecule agonists: qHTS cell viability counter screen in human keratinocytes (AID 1919968; active = well fitted curve in the direction sought with a large enough effect in the repeat runs; an effect the other way counts as inactive or inconclusive; also: nearly all actives have a fitted effect of over 55% in size)
In short: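 Viability counter-screen: KeratinoSens reporter cells, DMSO-delivered compounds, 23 h at 37 C, CellTiter-Fluor fluorescence.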

[2] = Nuclear factor erythroid 2-related factor 2/antioxidant responsive element (Nrf2/ARE) small molecule agonists: luciferase reporter gene qHTS assay in human keratinocytes (AID 1919969); also: nearly all actives have a fitted effect of over 35% in size
[3] = molecular target: Gonadotropin-releasing hormone receptor (Homo sapiens) (UniProt P30968); assay: Human gonadotropin-releasing hormone receptor (GnRHR) small molecule agonists, calcium flux assay in GnRHR-HEK293 cells (AID 1920063); also: nearly all actives have a fitted effect of over 35% in size
Gonadotropin-releasing hormone receptor (Homo sapiens), sequence (P30968 whole entry, looked up): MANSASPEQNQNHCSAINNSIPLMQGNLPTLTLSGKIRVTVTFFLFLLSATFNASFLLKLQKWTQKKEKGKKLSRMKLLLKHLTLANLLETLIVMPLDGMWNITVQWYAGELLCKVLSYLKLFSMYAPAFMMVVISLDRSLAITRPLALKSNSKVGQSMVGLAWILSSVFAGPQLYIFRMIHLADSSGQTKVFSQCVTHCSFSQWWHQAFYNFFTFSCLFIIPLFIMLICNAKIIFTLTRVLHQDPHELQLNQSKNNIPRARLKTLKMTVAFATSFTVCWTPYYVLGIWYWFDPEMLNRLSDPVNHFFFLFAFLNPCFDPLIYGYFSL
In short: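 Tox21-format agonist screen using human GnRHR-expressing HEK293 cells and a fluorescent calcium dye; kinetic 3-min fluorescence reading after compound addition, 15-point concentration series run in triplicate.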

[4] = molecular target: KiSS-1 receptor (Homo sapiens) (UniProt Q969F8); assay: Human kisspeptin (KISS1R) small molecule agonists, calcium flux assay in KISS1R-HEK293 cells (AID 1920064; active = well fitted curve in the direction sought with a large enough effect in the repeat runs; an effect the other way counts as inactive or inconclusive)
KiSS-1 receptor (Homo sapiens), sequence (Q969F8 whole entry, looked up): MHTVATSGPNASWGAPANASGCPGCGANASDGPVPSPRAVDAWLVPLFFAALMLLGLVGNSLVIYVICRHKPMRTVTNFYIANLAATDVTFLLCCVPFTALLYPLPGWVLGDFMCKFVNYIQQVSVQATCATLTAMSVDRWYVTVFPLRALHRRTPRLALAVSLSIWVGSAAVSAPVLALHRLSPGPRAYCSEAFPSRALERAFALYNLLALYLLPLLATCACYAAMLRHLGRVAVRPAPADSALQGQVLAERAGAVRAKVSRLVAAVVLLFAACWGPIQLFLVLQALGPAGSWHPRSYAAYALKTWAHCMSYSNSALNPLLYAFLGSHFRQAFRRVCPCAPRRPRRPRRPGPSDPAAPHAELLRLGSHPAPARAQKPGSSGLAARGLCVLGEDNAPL
In short: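 Intracellular calcium mobilization in KISS1R-HEK293 cells was recorded by fluorescence (Ex/Em 480/540) for 3 min following compound addition to cells pre-loaded 1 h with calcium dye.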

[5] = G protein-coupled receptor (GPCR) small molecule agonists, calcium flux assay: HEK293 wild type cell line counter screen (AID 1920065)
In short: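 In this agonist-mode screen, ATP is the positive control and DMSO the vehicle. Cells grow 18 h before a 1 h dye incubation at 37 C; signal is taken at Ex/Em 480/540 over 3 min.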

[6] = p53 small molecule agonists, cell-based qHTS assay with human liver microsomes (AID 1963577);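 also: p53 response element beta-lactamase reporter cells with liver microsomes plus NADPH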
In short: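 16 h, 37 C exposure of p53RE-bla cells to compounds with human liver microsomes and NADPH (0.5 mg/mL final each); detection via LiveBLAzer mixture, 2 h dark at room temperature.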

[7] = p53 small molecule agonists, cell-based qHTS assay with rat liver microsomes (AID 1963578)
In short: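 With rat liver microsomes and NADPH present (0.5 mg/mL final each), p53RE-bla cells are treated with compound for 16 h at 37 C. LiveBLAzer detection mixture is then applied for 2 h at room temperature in the dark.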

[8] = p53 small molecule agonists, cell-based qHTS assay with human liver microsomes: qHTS cell viability counter screen (AID 1963579); also: nearly all actives have a fitted effect of over 45% in size
In short: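 In this multiplexed counter screen, the reporter plates were subsequently treated with CellTiter-Glo so that cell viability, reflected by luminescence, could be recorded for p53RE-bla cells dosed 16 h with compounds under microsomal activation (HLM and NADPH).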

[9] = p53 small molecule agonists, cell-based qHTS assay with rat liver microsomes: qHTS cell viability counter screen (AID 1963580); also: nearly all actives have a fitted effect of over 45% in size
In short: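 Viability is assessed in parallel with the p53 reporter read: HCT-116 p53RE-bla cells receive compounds plus rat microsomes and NADPH (0.5 mg/mL final apiece), incubate 16 h at 37 C, and then CellTiter-Glo luminescence is recorded.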

[10] = p53 small molecule agonists, cell-based qHTS assay: qHTS cell viability counter screen (AID 1963581); also: nearly all actives have a fitted effect of over 45% in size
In short: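 Compounds are pinned onto HCT-116 p53RE-bla cells and left 16 h at 37 C. Following the reporter FRET read, ATP is quantified by CellTiter-Glo luminescence after 30 min at room temperature.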

[11] = p53 small molecule agonists, cell-based qHTS assay (AID 1963582; active = well fitted activation curve with a large enough effect in the signal ratio in the repeat runs, not every such curve was filed as active; the % refers to the signal ratio)
In short: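 Agonist activity was scored from beta-lactamase FRET fluorescence in p53RE-bla cells treated 16 h at 37 C with compounds in DMSO, substrate incubation being 2 h at room temperature.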

[12] = molecular target: 5-hydroxytryptamine receptor 2A (Homo sapiens) (UniProt P28223); assay: 5-hydroxytryptamine receptor 2A (HTR2A) small molecule antagonists, cell-based qHTS assay (AID 1963586); also: nearly all actives have a fitted effect of over 45% in size
5-hydroxytryptamine receptor 2A (Homo sapiens), sequence (P28223 whole entry, looked up): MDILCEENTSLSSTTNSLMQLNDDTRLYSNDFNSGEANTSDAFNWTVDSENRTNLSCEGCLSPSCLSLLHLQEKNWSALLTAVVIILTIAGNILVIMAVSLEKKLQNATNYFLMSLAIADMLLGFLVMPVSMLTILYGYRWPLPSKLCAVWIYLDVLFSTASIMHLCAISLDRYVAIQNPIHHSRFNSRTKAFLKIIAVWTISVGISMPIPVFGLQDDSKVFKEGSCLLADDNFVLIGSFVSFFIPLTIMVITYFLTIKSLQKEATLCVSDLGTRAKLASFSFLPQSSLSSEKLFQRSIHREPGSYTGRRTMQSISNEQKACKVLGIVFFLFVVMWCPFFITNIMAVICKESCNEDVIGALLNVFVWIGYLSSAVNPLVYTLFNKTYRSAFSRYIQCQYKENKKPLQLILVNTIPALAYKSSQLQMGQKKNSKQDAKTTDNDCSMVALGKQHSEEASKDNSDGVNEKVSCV
In short: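 Antagonist-mode intracellular calcium assay: DOI (4 nM) added after 5 min compound pre-incubation at room temperature to dye-loaded HTR2A-CHO cells. Fluorescence followed for 3 min, sampled every second.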

[13] = molecular target: 5-hydroxytryptamine receptor 2A (Homo sapiens) (UniProt P28223); assay: 5-hydroxytryptamine receptor 2A (HTR2A) small molecule agonists, cell-based qHTS assay (AID 1963587); also: nearly all actives have a fitted effect of over 30% in size
In short: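 CHO cells stably expressing human HTR2A, plated 18 h, loaded with calcium dye 1 h at 37 C. Agonist mode: compounds added and intracellular calcium fluorescence recorded kinetically for 2 min at 1 sec intervals.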

[14] = molecular target: Muscarinic acetylcholine receptor M1 (Homo sapiens) (UniProt P11229); assay: Cholinergic receptor muscarinic 1 (CHRM1) small molecule antagonists, cell-based qHTS assay (AID 1963588); also: nearly all actives have a fitted effect of over 40% in size
Muscarinic acetylcholine receptor M1 (Homo sapiens), sequence (P11229 whole entry, looked up): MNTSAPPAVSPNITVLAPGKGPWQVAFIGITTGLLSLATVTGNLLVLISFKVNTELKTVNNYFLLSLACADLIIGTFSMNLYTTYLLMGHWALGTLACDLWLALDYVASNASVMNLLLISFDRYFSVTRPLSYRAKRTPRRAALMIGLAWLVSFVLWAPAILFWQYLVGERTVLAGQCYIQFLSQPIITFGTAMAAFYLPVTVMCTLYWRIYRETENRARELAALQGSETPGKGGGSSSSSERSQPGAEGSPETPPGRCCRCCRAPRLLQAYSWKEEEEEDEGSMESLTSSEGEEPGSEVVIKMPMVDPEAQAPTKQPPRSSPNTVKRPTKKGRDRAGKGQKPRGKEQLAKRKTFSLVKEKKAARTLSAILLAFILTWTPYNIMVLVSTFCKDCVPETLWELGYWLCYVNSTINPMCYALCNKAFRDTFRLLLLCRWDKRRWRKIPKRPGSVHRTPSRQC
In short: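 CHRM1-CHO calcium-flux assay, antagonist mode. Cells were seeded 18 h, dye-loaded 1 h at 37 C and given compound for 5 min at RT, then acetylcholine was added at 50nM. FDSS fluorescence was read 3 min; 15 concentrations, three runs.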

[15] = molecular target: Muscarinic acetylcholine receptor M1 (Homo sapiens) (UniProt P11229); assay: Cholinergic receptor muscarinic 1 (CHRM1) small molecule agonists, cell-based qHTS assay (AID 1963589); also: nearly all actives have a fitted effect of over 35% in size
In short: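 Stable CHRM1-CHO cells (human receptor) were incubated 18 h, dye-loaded for 1 h at 37 C and exposed to test compounds for agonist activity, with calcium-dependent fluorescence followed kinetically.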

[16] = cAMP Responsive Elements (CRE) small molecule agonists, cell-based qHTS assay (AID 1963590)
In short: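 FRET-based beta-lactamase readout (LiveBLAzer B/G, 2 h RT) quantified CRE activation in HEK 293T CRE-bla cells after 3 h treatment with DMSO-dissolved compounds.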

[17] = cAMP Responsive Elements (CRE) small molecule antagonists, cell-based qHTS assay (AID 1963591; active = well fitted inhibition curve with a large enough effect in the signal ratio in the repeat runs, not every such curve was filed as active; the % refers to the signal ratio)
In short: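 qHTS in CRE-bla HEK 293T cells: compound in DMSO, then 0.25 uM NKH477 (final), 3 h at 37 °C/5% CO2; beta-lactamase FRET read-out after 2 h substrate incubation.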

[18] = molecular target: Beta-2 adrenergic receptor (Homo sapiens) (UniProt P07550); assay: Adrenergic beta2 receptor (ADRB2) small molecule antagonists, cell-based qHTS assay (AID 1963592); also: series mostly up to about 92 µM; nearly all actives have a fitted effect of over 50% in size
Beta-2 adrenergic receptor (Homo sapiens), sequence (P07550 whole entry, looked up): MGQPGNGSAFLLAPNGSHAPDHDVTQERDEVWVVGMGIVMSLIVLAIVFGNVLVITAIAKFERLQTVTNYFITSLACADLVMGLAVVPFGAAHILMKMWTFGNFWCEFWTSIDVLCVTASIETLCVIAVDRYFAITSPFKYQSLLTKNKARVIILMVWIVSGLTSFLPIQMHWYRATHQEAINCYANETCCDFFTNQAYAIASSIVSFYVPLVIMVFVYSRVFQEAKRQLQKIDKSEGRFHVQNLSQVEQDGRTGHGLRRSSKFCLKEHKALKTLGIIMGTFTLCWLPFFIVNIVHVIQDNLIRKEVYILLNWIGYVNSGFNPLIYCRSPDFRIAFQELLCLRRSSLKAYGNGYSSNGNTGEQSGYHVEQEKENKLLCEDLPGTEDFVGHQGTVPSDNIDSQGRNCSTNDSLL
In short: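 Cells (CHO, stable ADRB2 overexpression) incubated 18-20hr at 37C; compounds added from DMSO; agonist mix (1nM isoproterenol, 100uM IBMX, 25uM Ro-20-1724) added; 0.5hr RT; d2-cAMP and anti-cAMP-cryptate added; 1hr RT; 665/615 nm read.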

[19] = molecular target: D(2) dopamine receptor (Homo sapiens) (UniProt P14416); assay: Dopamine D2 receptor (DRD2) small molecule agonists, cell-based qHTS assay (AID 1963594); also: nearly all actives have a fitted effect of over 35% in size
D(2) dopamine receptor (Homo sapiens), sequence (P14416 whole entry, looked up): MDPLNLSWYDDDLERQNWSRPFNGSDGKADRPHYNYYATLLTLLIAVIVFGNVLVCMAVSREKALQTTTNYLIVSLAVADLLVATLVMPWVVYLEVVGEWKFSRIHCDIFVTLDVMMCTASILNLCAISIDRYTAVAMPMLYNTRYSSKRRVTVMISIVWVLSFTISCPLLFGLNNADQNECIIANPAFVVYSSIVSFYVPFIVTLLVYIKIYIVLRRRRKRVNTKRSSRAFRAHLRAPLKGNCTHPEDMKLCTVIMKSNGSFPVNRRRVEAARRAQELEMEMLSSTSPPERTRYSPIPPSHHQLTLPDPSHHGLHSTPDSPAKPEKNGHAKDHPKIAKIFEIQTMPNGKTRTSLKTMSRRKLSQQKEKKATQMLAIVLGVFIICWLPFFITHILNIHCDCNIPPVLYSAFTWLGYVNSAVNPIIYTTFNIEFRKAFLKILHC
In short: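 HEK293 cells stably expressing human DRD2, pre-treated with PDE inhibitor Ro20-1724 (0.1 mM final) and compound 10 min at room temperature, then stimulated with NKH477 (200nM […]) for 30 min. cAMP read by HTRF (665/620 nm).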

[20] = molecular target: D(2) dopamine receptor (Homo sapiens) (UniProt P14416); assay: Dopamine D2 receptor (DRD2) small molecule antagonists, cell-based qHTS assay (AID 1963595; active = well fitted inhibition curve with a large enough effect in the signal ratio in the repeat runs, with a control signal flat; the % refers to the signal ratio)
In short: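 Antagonist mode in DRD2-HEK293 cells: after compound addition with 0.1 mM Ro20-1724, cells received quinpirole (12 nM) and NKH477 (200 nM) for 30 min at room temperature; HTRF cAMP read after 1 h detection.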

Measured: Potency

O=C(O)CNC(=O)c1ccc([N+](=O)[O-])cc1
inactive: all assays above

O=C(O)COCC(=O)O
inactive: all assays above

CCCCCCCCC(C)=O
inactive: all assays above

C[C@H]1C[C@H]2[C@@H]3CCC4=CC(=O)C=C[C@]4(C)[C@H]3C(=O)C[C@]2(C)[C@@]1(O)C(=O)CO
inactive: all assays above

Nc1ccc(C(=O)OCC(O)CO)cc1 (stereo not drawn)
inactive: all assays above

CCCCCOC(=O)CCC
not listed: [19]
inactive: all other assays above

CCO[Si](OCC)(OCC)OCC
inactive: all assays above

CCOc1ccc2ccccc2c1C(=O)N[C@@H]1C(=O)N2[C@@H]1SC(C)(C)[C@@H]2C(=O)O
not listed: [19]
inactive: all other assays above

CC(=O)c1cnccn1
inactive: all assays above

CCCCCC#CC(=O)OC
inactive: all assays above

Cc1ccc(N)nc1
inactive: all assays above

CCCc1ccc(O)c(OC)c1
inactive: all assays above
